In the supplement of paper PMC6897291:
Structures can show the parent of a compound that is named as a salt.

system: RIVA; experiment: growth inhibition by drug alone (1 - RLU/untreated control) (fraction); higher = stronger inhibition; details: 10 nM; time (day): 6; 177Lu-lilotomab satetraxetan 0 ug/ml
Summary of the method: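 RIVA or U-2932 cells, untreated or pretreated 18 h with a radiolabelled anti-CD37 antibody conjugate (~600 MBq/mg; 0.5 µg/ml RIVA, 1 µg/ml U-2932), were washed and seeded at 3,000 cells/well on plates pre-printed with the Selleck Cambridge Cancer Compound library. Doses were 10/100 nM (RIVA) or 10/1,000 nM (U-2932). RealTime-Glo luminescence was read daily from day 3 after 1 h at 37°C. Growth inhibition is 1 − RLU/mean of 48 untreated no-drug wells per plate.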

In order of rising “growth inhibition by drug alone” value:
1. COc1cc2c(NC3CCN(C)CC3)nc(N3CCCN(C)CC3)nc2cc1OCCCN(C)C  -0.819
2. O=C(O)c1ccc(-c2c[nH]c3ncc(-c4ccccc4)cc23)cc1C1CCCC1  -0.797
3. CCC[C@H](NC(=O)/C(C#N)=C/c1cccc(Br)n1)c1ccccc1  -0.663
4. CCc1c2c(nc3ccc(OC(=O)N4CCC(N5CCCCC5)CC4)cc13)-c1cc3c(c(=O)n1C2)COC(=O)[C@]3(O)CC [Irinotecan HCl Trihydrate (Campto)]  -0.511
5. C=CCn1c(=O)c2cnc(Nc3ccc(N4CCN(C)CC4)cc3)nc2n1-c1cccc(C(C)(C)O)n1  -0.482
6. Cc1cnc(Nc2ccc(OCCN3CCCC3)cc2)nc1Nc1cccc(S(=O)(=O)NC(C)(C)C)c1  -0.459
7. Cc1cc(Nc2cc(N3CCN(C)CC3)nc(/C=C/c3ccccc3)n2)n[nH]1  -0.447
8. COc1ccc2c3n(c(=NC(=O)c4cccnc4)nc2c1OC)CCN3  -0.345
9. CC(=O)c1c(C)c2cnc(Nc3ccc(N4CCNCC4)cn3)nc2n(C2CCCC2)c1=O  -0.339
10. CCc1cc(Nc2nccc(-c3c(-c4ccc(OC)c(C(=O)Nc5c(F)cccc5F)c4)nc4ccccn34)n2)c(OC)cc1N1CCC(N2CCN(S(C)(=O)=O)CC2)CC1  -0.339
11. OCCn1cc(-c2ccc3c(c2)CC/C3=N\O)c(-c2ccncc2)n1  -0.335
12. CN(C)c1ccccc1CN1CCCN(Cc2ccccc2N(C)C)C1c1ccncc1  -0.333
13. Cc1cn(-c2cc(NC(=O)c3ccc(C)c(Nc4nccc(-c5cccnc5)n4)c3)cc(C(F)(F)F)c2)cn1 [Nilotinib (AMN-107)]  -0.318
14. O=C1CN2Cc3c(ccc(Cl)c3Cl)N=C2N1 [Anagrelide]  -0.302
15. COc1ccc(COc2cc3oc(=O)c4cc(C(C)O)ccc4c3cc2OC)cc1 (stereo unspecified) [Palomid 529]  -0.281
16. CCC(C)(C)C(=O)O[C@H]1C[C@@H](C)C=C2C=C[C@H](C)[C@H](CC[C@@H]3C[C@@H](O)CC(=O)O3)[C@H]21 [Simvastatin (Zocor)]  -0.276
17. CC[C@H](Nc1ncnc2[nH]cnc12)c1nc2cccc(F)c2c(=O)n1-c1ccccc1  -0.255
18. O=C(O)C1(C(=O)O)CCC1.[NH2-].[NH2-].[Pt+2] [Carboplatin]  -0.249
19. CCOc1ccc(Nc2nc(-c3c(C)nc4ccccn34)cs2)cc1  -0.237
20. CO[C@@H](C(=O)N1Cc2[nH]nc(NC(=O)c3ccc(N4CCN(C)CC4)cc3)c2C1)c1ccccc1  -0.234
21. NC(=O)c1ccc(-c2nc(-c3ccccn3)c(-c3ccc4c(c3)OCO4)[nH]2)cc1  -0.233
22. C#Cc1cccc(Nc2ncnc3cc(OCCOC)c(OCCOC)cc23)c1 [Erlotinib HCl]  -0.221
23. CC(C)(C#N)c1cc(Cn2cncn2)cc(C(C)(C)C#N)c1 [Anastrozole]  -0.213
24. CCN(CC)CCCCNc1ncc2cc(-c3cc(OC)cc(OC)c3)c(NC(=O)NC(C)(C)C)nc2n1  -0.211
25. CC(C)(C)c1ccc(S(=O)(=O)/C=C/C#N)cc1  -0.202
26. CCc1ccc(CCOc2ccc(CC3SC(=O)NC3=O)cc2)nc1 (stereo unspecified) [Pioglitazone (Actos)]  -0.191
27. Cn1cc(C2=C(c3ccc(Cl)cc3Cl)C(=O)NC2=O)c2ccccc21  -0.172
28. CNCc1ccc(-c2[nH]c3cc(F)cc4c3c2CCNC4=O)cc1  -0.165
29. CC(C=CC(=O)NO)=CC(C)C(=O)c1ccc(N(C)C)cc1 (stereo unspecified) [Trichostatin A (TSA)]  -0.162
30. O=C1CN2Cc3c(ccc(Cl)c3Cl)N=C2N1 [Anagrelide hydrochloride]  -0.0807
31. COc1cc2nc(N3CCCN(C)CC3)nc(NC3CCN(Cc4ccccc4)CC3)c2cc1OC  -0.0793
32. Cn1cnc(N)c2ncnc1-2 [3-Methyladenine]  -0.0603
33. CS(=O)(=O)c1ccc(C(=O)Nc2ccc(Cl)c(-c3ccccn3)c2)c(Cl)c1 [Vismodegib (GDC-0449)]  -0.0572
34. CNC(=O)c1cc(Oc2ccc(NC(=O)Nc3ccc(Cl)c(C(F)(F)F)c3)c(F)c2)ccn1 [Regorafenib (BAY 73-4506)]  0.0537
35. O=C(NCCCNc1nc(Nc2cccc(NC(=O)N3CCCC3)c2)ncc1I)c1cccs1  0.207
36. CC[C@@H]1C(=O)N(C)c2cnc(Nc3ccc(C(=O)NC4CCN(C)CC4)cc3OC)nc2N1C1CCCC1  0.908
37. CC(C)C[C@H](NC(=O)[C@H](Cc1ccccc1)NC(=O)c1cnccn1)B(O)O [Bortezomib (Velcade)]  0.96
38. CC[C@]1(O)C[C@H]2CN(CCc3c([nH]c4ccccc34)[C@@](C(=O)OC)(c3cc4c(cc3OC)N(C=O)[C@H]3[C@@](O)(C(=O)OC)[C@H](OC(C)=O)[C@]5(CC)C=CCN6CC[C@]43[C@@H]65)C2)C1 [Vincristine]  0.971

same assay, conditions: 100 nM; time (day): 3; 177Lu-lilotomab satetraxetan 0 ug/ml

In order of rising “growth inhibition by drug alone” value:
1. COc1cc2c(NC3CCN(C)CC3)nc(N3CCCN(C)CC3)nc2cc1OCCCN(C)C  -0.568
2. O=C(O)c1ccc(-c2c[nH]c3ncc(-c4ccccc4)cc23)cc1C1CCCC1  -0.515
3. C=CCn1c(=O)c2cnc(Nc3ccc(N4CCN(C)CC4)cc3)nc2n1-c1cccc(C(C)(C)O)n1  -0.508
4. Cn1cc(C2=C(c3ccc(Cl)cc3Cl)C(=O)NC2=O)c2ccccc21  -0.488
5. CCC[C@H](NC(=O)/C(C#N)=C/c1cccc(Br)n1)c1ccccc1  -0.455
6. CCc1ccc(CCOc2ccc(CC3SC(=O)NC3=O)cc2)nc1 (stereo unspecified) [Pioglitazone (Actos)]  -0.391
7. OCCn1cc(-c2ccc3c(c2)CC/C3=N\O)c(-c2ccncc2)n1  -0.39
8. CCN(CC)CCCCNc1ncc2cc(-c3cc(OC)cc(OC)c3)c(NC(=O)NC(C)(C)C)nc2n1  -0.356
9. Cc1cc(Nc2cc(N3CCN(C)CC3)nc(/C=C/c3ccccc3)n2)n[nH]1  -0.354
10. Cn1cnc(N)c2ncnc1-2 [3-Methyladenine]  -0.346
11. Cc1cnc(Nc2ccc(OCCN3CCCC3)cc2)nc1Nc1cccc(S(=O)(=O)NC(C)(C)C)c1  -0.338
12. CCc1c2c(nc3ccc(OC(=O)N4CCC(N5CCCCC5)CC4)cc13)-c1cc3c(c(=O)n1C2)COC(=O)[C@]3(O)CC [Irinotecan HCl Trihydrate (Campto)]  -0.259
13. CS(=O)(=O)c1ccc(C(=O)Nc2ccc(Cl)c(-c3ccccn3)c2)c(Cl)c1 [Vismodegib (GDC-0449)]  -0.253
14. NC(=O)c1ccc(-c2nc(-c3ccccn3)c(-c3ccc4c(c3)OCO4)[nH]2)cc1  -0.221
15. CC(=O)c1c(C)c2cnc(Nc3ccc(N4CCNCC4)cn3)nc2n(C2CCCC2)c1=O  -0.149
16. Cc1cn(-c2cc(NC(=O)c3ccc(C)c(Nc4nccc(-c5cccnc5)n4)c3)cc(C(F)(F)F)c2)cn1 [Nilotinib (AMN-107)]  -0.122
17. O=C(O)C1(C(=O)O)CCC1.[NH2-].[NH2-].[Pt+2] [Carboplatin]  -0.121
18. CN(C)c1ccccc1CN1CCCN(Cc2ccccc2N(C)C)C1c1ccncc1  -0.107
19. CC(C)(C)c1ccc(S(=O)(=O)/C=C/C#N)cc1  -0.0892
20. COc1ccc(COc2cc3oc(=O)c4cc(C(C)O)ccc4c3cc2OC)cc1 (stereo unspecified) [Palomid 529]  -0.0737
21. O=C1CN2Cc3c(ccc(Cl)c3Cl)N=C2N1 [Anagrelide]  -0.0533
22. CNCc1ccc(-c2[nH]c3cc(F)cc4c3c2CCNC4=O)cc1  -0.0509
23. CC(C)(C#N)c1cc(Cn2cncn2)cc(C(C)(C)C#N)c1 [Anastrozole]  -0.0495
24. CCC(C)(C)C(=O)O[C@H]1C[C@@H](C)C=C2C=C[C@H](C)[C@H](CC[C@@H]3C[C@@H](O)CC(=O)O3)[C@H]21 [Simvastatin (Zocor)]  -0.024
25. COc1ccc2c3n(c(=NC(=O)c4cccnc4)nc2c1OC)CCN3  0.0975
26. CO[C@@H](C(=O)N1Cc2[nH]nc(NC(=O)c3ccc(N4CCN(C)CC4)cc3)c2C1)c1ccccc1  0.138
27. CNC(=O)c1cc(Oc2ccc(NC(=O)Nc3ccc(Cl)c(C(F)(F)F)c3)c(F)c2)ccn1 [Regorafenib (BAY 73-4506)]  0.189
28. CCc1cc(Nc2nccc(-c3c(-c4ccc(OC)c(C(=O)Nc5c(F)cccc5F)c4)nc4ccccn34)n2)c(OC)cc1N1CCC(N2CCN(S(C)(=O)=O)CC2)CC1  0.205
29. COc1cc2nc(N3CCCN(C)CC3)nc(NC3CCN(Cc4ccccc4)CC3)c2cc1OC  0.209
30. O=C1CN2Cc3c(ccc(Cl)c3Cl)N=C2N1 [Anagrelide hydrochloride]  0.214
31. O=C(NCCCNc1nc(Nc2cccc(NC(=O)N3CCCC3)c2)ncc1I)c1cccs1  0.339
32. CC[C@H](Nc1ncnc2[nH]cnc12)c1nc2cccc(F)c2c(=O)n1-c1ccccc1  0.424
33. CC(C=CC(=O)NO)=CC(C)C(=O)c1ccc(N(C)C)cc1 (stereo unspecified) [Trichostatin A (TSA)]  0.651
34. C#Cc1cccc(Nc2ncnc3cc(OCCOC)c(OCCOC)cc23)c1 [Erlotinib HCl]  0.656
35. CCOc1ccc(Nc2nc(-c3c(C)nc4ccccn34)cs2)cc1  0.931
36. CC[C@@H]1C(=O)N(C)c2cnc(Nc3ccc(C(=O)NC4CCN(C)CC4)cc3OC)nc2N1C1CCCC1  0.937
37. CC[C@]1(O)C[C@H]2CN(CCc3c([nH]c4ccccc34)[C@@](C(=O)OC)(c3cc4c(cc3OC)N(C=O)[C@H]3[C@@](O)(C(=O)OC)[C@H](OC(C)=O)[C@]5(CC)C=CCN6CC[C@]43[C@@H]65)C2)C1 [Vincristine]  0.938
38. CC(C)C[C@H](NC(=O)[C@H](Cc1ccccc1)NC(=O)c1cnccn1)B(O)O [Bortezomib (Velcade)]  0.978
